{"source": "the supplement of paper PMC7335073", "note": "In all, about 4,100 sequences were measured (“relative CpG methylation activity (normalised to average over all NNNCGNNN flanks)”: median about 0.87, highest 2% from about 2.4 on). The sample as a whole holds a higher share of the highest values than the screen did.", "data": [{"target": "DNMT3A catalytic domain (mouse) (UniProt O88508)", "assay": "relative CpG methylation activity (normalised to average over all NNNCGNNN flanks) (relative (1 = mean)); higher = more methylation of the central CpG", "conditions": "system: in vitro, murine catalytic domain; CpG state: hemimethylated substrate pool; residues: 608-908", "experimental": "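Deep enzymology: a pool of dsDNA substrates with a central CpG flanked by 10 random nucleotides on each side was methylated by the murine DNMT3A or DNMT3B catalytic domain (0.8 mM SAM, 37 °C, 60 min). Methylation was then read out by hairpin ligation, bisulfite conversion and NGS. Values are the average methylation of each NNNCGNNN context (±3 flanks; the outer flanks are random and averaged over), normalised to the overall mean, so 1 = average activity.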", "values": [{"sequence": "TATCGAGC", "relative CpG methylation activity": 0.705}, {"sequence": "CCACGCTG", "relative CpG methylation activity": 1.58}, {"sequence": "CTACGAGT", "relative CpG methylation activity": 1.7}, {"sequence": "CGACGCCA", "relative CpG methylation activity": 1.29}, {"sequence": "GACCGCTT", "relative CpG methylation activity": 1.77}, {"sequence": "ATACGTCC", "relative CpG methylation activity": 2.56}, {"sequence": "TTCCGCGC", "relative CpG methylation activity": 2.03}, {"sequence": "ACACGCCA", "relative CpG methylation activity": 2.02}, {"sequence": "TAACGCCT", "relative CpG methylation activity": 1.2}, {"sequence": "ACACGCTG", "relative CpG methylation activity": 1.74}, {"sequence": "GGCCGCAA", "relative CpG methylation activity": 0.657}, {"sequence": "CTCCGCCT", "relative CpG methylation activity": 2.45}, {"sequence": "ATACGTAA", "relative CpG methylation activity": 2.01}, {"sequence": "CTCCGTCT", "relative CpG methylation activity": 1.84}, {"sequence": "CGCCGACA", "relative CpG methylation activity": 0.962}, {"sequence": "GAGCGCTT", "relative CpG methylation activity": 2.07}, {"sequence": "CTACGATC", "relative CpG methylation activity": 2.4}, {"sequence": "GTCCGAAC", "relative CpG methylation activity": 1.91}, {"sequence": "GTACGCCT", "relative CpG methylation activity": 2.41}, {"sequence": "TTGCGATA", "relative CpG methylation activity": 1.13}, {"sequence": "TGCCGCGC", "relative CpG methylation activity": 0.766}, {"sequence": "TTCCGCCA", "relative CpG methylation activity": 2.2}, {"sequence": "GGACGAGA", "relative CpG methylation activity": 0.605}, {"sequence": "TAACGCCC", "relative CpG methylation activity": 1.61}, {"sequence": "GTACGAGC", "relative CpG methylation activity": 2.12}, {"sequence": "TGCCGCTC", "relative CpG methylation activity": 1.84}, {"sequence": "GTCCGCTC", "relative CpG methylation activity": 2.37}, {"sequence": "GCTCGGAA", "relative CpG methylation activity": 0.694}, {"sequence": "GTCCGCCG", "relative CpG methylation activity": 2.46}, {"sequence": "ATCCGCTT", "relative CpG methylation activity": 2.13}, {"sequence": "GCTCGGCC", "relative CpG methylation activity": 1.3}, {"sequence": "CTCCGCGT", "relative CpG methylation activity": 1.98}, {"sequence": "GCACGCCT", "relative CpG methylation activity": 2.25}, {"sequence": "CTTCGGGC", "relative CpG methylation activity": 1.16}, {"sequence": "ACTCGATG", "relative CpG methylation activity": 0.513}, {"sequence": "AGCCGCCA", "relative CpG methylation activity": 1.02}, {"sequence": "GCACGCTC", "relative CpG methylation activity": 1.98}, {"sequence": "CTACGTGA", "relative CpG methylation activity": 1.2}, {"sequence": "GGCCGCCC", "relative CpG methylation activity": 1.79}, {"sequence": "GTACGCTA", "relative CpG methylation activity": 1.98}, {"sequence": "TGTCGGTC", "relative CpG methylation activity": 0.542}, {"sequence": "ATACGTCT", "relative CpG methylation activity": 2.22}, {"sequence": "TTACGCGT", "relative CpG methylation activity": 1.81}, {"sequence": "TGCCGCGA", "relative CpG methylation activity": 0.629}, {"sequence": "ACACGTCA", "relative CpG methylation activity": 2.19}, {"sequence": "TTGCGACT", "relative CpG methylation activity": 1.31}, {"sequence": "GCCCGGCG", "relative CpG methylation activity": 0.38}, {"sequence": "ACACGTCC", "relative CpG methylation activity": 2.46}, {"sequence": "CACCGGAA", "relative CpG methylation activity": 0.755}, {"sequence": "TTACGTTA", "relative CpG methylation activity": 2.55}, {"sequence": "TCCCGCAT", "relative CpG methylation activity": 0.92}, {"sequence": "TTCCGTCG", "relative CpG methylation activity": 2.09}, {"sequence": "ATACGGTC", "relative CpG methylation activity": 2.39}, {"sequence": "TATCGACT", "relative CpG methylation activity": 0.753}, {"sequence": "ATACGCCG", "relative CpG methylation activity": 2.33}, {"sequence": "ACACGCCC", "relative CpG methylation activity": 2.4}, {"sequence": "CTACGTCG", "relative CpG methylation activity": 2.46}, {"sequence": "GATCGTTT", "relative CpG methylation activity": 0.404}]}]}
